# Results taken from PubChem BioAssay (NCI).
# About 79,000 compounds went through this panel and 15% of them were active in at least one assay; those are over-represented in the sample as a whole. Unmarked numbers belong to inactive results. Calls of active or inactive are those of the source. No stated cut-off is given here; in the data, active means growth inhibition above about 70%; inactive means the rest.
# Columns and labels:
# [1] = NCI Yeast Anticancer Drug Screen. Data for the wt1 strain (AID 149);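 further: 0% = growth of vehicle-treated wt1 cultures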; settings: S. cerevisiae wt1 strain (SPY 50644) growth inhibition, hits give high values
# Summary of the method: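 Using yeast strain wt1, compound-induced growth inhibition was determined against vehicle-treated cultures.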
# [2] = NCI Yeast Anticancer Drug Screen. Data for the mgt1 strain (AID 153); settings: S. cerevisiae mgt1 mutant growth inhibition, hits give high values
# Summary of the method: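 mgt1 yeast grown with test compound; read-out is growth inhibition versus vehicle-treated cultures.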
# [3] = NCI Yeast Anticancer Drug Screen. Data for the rad50 strain (AID 155);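 further: 0% = growth of vehicle-only cultures of the same strain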; settings: S. cerevisiae rad50 strain growth inhibition, hits give high values
# Summary of the method: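 Relative growth inhibition (compound vs vehicle) was measured in yeast with a defined repair-gene alteration.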
# [4] = NCI Yeast Anticancer Drug Screen. Data for the mec2-1 strain (AID 157); settings: S. cerevisiae mec2-1 strain, hits give high values
# Summary of the method: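 Yeast mec2-1 mutant treated with compound. Readout: growth inhibition vs vehicle controls.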
# [5] = NCI Yeast Anticancer Drug Screen. Data for the rad14 strain (AID 159);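 further: 0% = growth of vehicle-treated control cultures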; settings: S. cerevisiae rad14 strain growth inhibition, hits give high values
# Summary of the method: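 Screen for anticancer potential: a yeast strain altered in DNA damage repair is grown with compound, and reduced growth is quantified against vehicle controls.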
# [6] = NCI Yeast Anticancer Drug Screen. Data for the sgs1 mgt1 strain (AID 161);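 further: 0% = growth of cultures given vehicle only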; settings: S. cerevisiae sgs1 mgt1 strain, hits give high values
# Summary of the method: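 Test agents were incubated with a DNA-repair-mutant yeast strain. Growth was then read and compared against vehicle-treated controls.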
# [7] = NCI Yeast Anticancer Drug Screen. Data for the CLN2oe strain (AID 163);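 further: 0% = growth of vehicle-only control cultures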; settings: S. cerevisiae CLN2oe strain, hits give high values
# Summary of the method: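 Read-out: yeast growth inhibition, expressed relative to vehicle-only controls. The strain bears an engineered cell-cycle alteration.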
# [8] = NCI Yeast Anticancer Drug Screen. Data for the cln2 rad14 strain (AID 165);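 further: 0% = growth equal to vehicle treated cultures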; settings: S. cerevisiae cln2 rad14 strain, hits give high values
# Summary of the method: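 cln2 rad14 yeast strain; compound exposure; growth inhibition read vs vehicle controls.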
# [9] = NCI Yeast Anticancer Drug Screen. Data for the bub3 strain (AID 167); settings: S. cerevisiae bub3 mutant strain, hits give high values
# Summary of the method: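 Screening used yeast with an engineered genetic alteration affecting cell cycle control. Compound-exposed cultures were compared with vehicle cultures, and reduced growth was taken as inhibition.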
# [10] = NCI Yeast Anticancer Drug Screen. Data for the wt2 strain (AID 169);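 further: 0% = growth of vehicle-treated yeast cultures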; settings: S. cerevisiae wt2 strain growth inhibition, hits give high values
# Summary of the method: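 Read-out: growth inhibition versus vehicle-treated control cultures after compound exposure of the yeast strain.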
# [11] = NCI Yeast Anticancer Drug Screen. Data for the sgs1 strain (AID 173);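 further: 0% = growth of vehicle-only control cultures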; settings: S. cerevisiae sgs1 mutant, hits give high values
# Summary of the method: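 Read-out: yeast growth inhibition relative to vehicle controls, following compound exposure of a strain with a defined DNA repair/cell cycle alteration.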
# [12] = NCI Yeast Anticancer Drug Screen. Data for the mlh1 rad18 strain (AID 175); settings: S. cerevisiae mlh1 rad18 strain growth inhibition, hits give high values
# Summary of the method: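 Yeast w/ defined DNA-repair lesions; compound exposure; growth vs vehicle controls → % inhibition.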
# [13] = NCI Yeast Anticancer Drug Screen. Data for the rad18 strain (AID 177); settings: S. cerevisiae rad18 mutant growth inhibition, hits give high values
# Summary of the method: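 Readout: growth inhibition vs vehicle controls. Cells: genetically altered yeast strain, DNA repair defect.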
# [14] = at 5.0 µM (retest, dose inferred, filed as 0.5)
# [15] = at 50.0 µM (retest, dose inferred, filed as 5.0)
smiles,measurement,setting,value
CSc1nc(-c2ccccc2)nc(=[N+]2CCOCC2)s1,growth inhibition,[1]; at 1.2 µM,5%
same,growth inhibition,[1]; at 3.7 µM,11%
same,growth inhibition,[1]; at 11.0 µM,23%
same,growth inhibition,[1]; at 33.0 µM,56%
same,growth inhibition,[1]; at 100.0 µM,93% (active)
same,growth inhibition,[2]; at 1.2 µM,3%
same,growth inhibition,[2]; at 3.7 µM,11%
same,growth inhibition,[2]; at 11.0 µM,31%
same,growth inhibition,[2]; at 33.0 µM,87% (active)
same,growth inhibition,[2]; at 100.0 µM,98% (active)
same,growth inhibition,[3]; at 1.2 µM,13%
same,growth inhibition,[3]; at 3.7 µM,37%
same,growth inhibition,[3]; [14],74% (active)
same,growth inhibition,[3]; at 11.0 µM,79% (active)
same,growth inhibition,[3]; at 33.0 µM,94% (active)
same,growth inhibition,[3]; [15],74% (active)
same,growth inhibition,[3]; at 50.0 µM,88.8% (active)
same,growth inhibition,[3]; at 100.0 µM,98% (active)
same,growth inhibition,[4]; at 1.2 µM,1%
same,growth inhibition,[4]; at 3.7 µM,8%
same,growth inhibition,[4]; [14],18%
same,growth inhibition,[4]; at 11.0 µM,32%
same,growth inhibition,[4]; at 33.0 µM,73% (active)
same,growth inhibition,[4]; [15],18%
same,growth inhibition,[4]; at 50.0 µM,73.5% (active)
same,growth inhibition,[4]; at 100.0 µM,98% (active)
same,growth inhibition,[5]; at 1.2 µM,4%
same,growth inhibition,[5]; at 3.7 µM,9%
same,growth inhibition,[5]; at 11.0 µM,25%
same,growth inhibition,[5]; at 33.0 µM,78% (active)
same,growth inhibition,[5]; at 100.0 µM,99% (active)
same,growth inhibition,[6]; [14],44%
same,growth inhibition,[6]; [15],44%
same,growth inhibition,[6]; at 50.0 µM,86.4% (active)
same,growth inhibition,[7]; at 1.2 µM,-4%
same,growth inhibition,[7]; at 3.7 µM,6%
same,growth inhibition,[7]; at 11.0 µM,21%
same,growth inhibition,[7]; at 33.0 µM,77% (active)
same,growth inhibition,[7]; at 100.0 µM,96% (active)
same,growth inhibition,[8]; [14],14%
same,growth inhibition,[8]; [15],14%
same,growth inhibition,[8]; at 50.0 µM,64.1%
same,growth inhibition,[9]; at 1.2 µM,-8%
same,growth inhibition,[9]; at 3.7 µM,-3%
same,growth inhibition,[9]; [14],21%
same,growth inhibition,[9]; at 11.0 µM,32%
same,growth inhibition,[9]; at 33.0 µM,82% (active)
same,growth inhibition,[9]; [15],21%
same,growth inhibition,[9]; at 50.0 µM,81.6% (active)
same,growth inhibition,[9]; at 100.0 µM,96% (active)
same,growth inhibition,[10]; at 1.2 µM,6%
same,growth inhibition,[10]; at 3.7 µM,15%
same,growth inhibition,[10]; at 11.0 µM,37%
same,growth inhibition,[10]; at 33.0 µM,81% (active)
same,growth inhibition,[10]; at 100.0 µM,97% (active)
same,growth inhibition,[11]; at 1.2 µM,10%
same,growth inhibition,[11]; at 3.7 µM,31%
same,growth inhibition,[11]; at 11.0 µM,72% (active)
same,growth inhibition,[11]; at 33.0 µM,94% (active)
same,growth inhibition,[11]; at 100.0 µM,98% (active)
same,growth inhibition,[12]; [14],35%
same,growth inhibition,[12]; [15],35%
same,growth inhibition,[12]; at 50.0 µM,82.2% (active)
same,growth inhibition,[13]; at 1.2 µM,16%
same,growth inhibition,[13]; at 3.7 µM,50%
same,growth inhibition,[13]; at 11.0 µM,86% (active)
same,growth inhibition,[13]; at 33.0 µM,94% (active)
same,growth inhibition,[13]; at 100.0 µM,98% (active)
